In PubChem BioAssay (NCATS):
Inconclusive results are not listed. Active and inactive are the calls of the source. Unless noted, calls come from the whole dose curve; as a rule, active = well fitted curve in the direction sought with a large enough effect; inconclusive = small, poorly fitted or top-dose-only effect, or another doubt; inactive = no such curve, though single readings can be large; an effect the other way counts as inactive or inconclusive.

What was measured:
[1] = Cell Viability - BJ (AID 421; calls by dose curve;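 note: potency is the fitted concentration of half-maximal effect; cells exposed to compound for 40 hours at 37 °C before readout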); settings: BJ fibroblast viability, qHTS
Procedure, shortened: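 Luminescent ATP signal (CellTiter-Glo, 20 min at room temperature) served as the read-out of viable BJ cells after 40 hours of compound treatment. Responses were scaled between DMSO and 100 uM tamoxifen, and AC50 values were obtained by Hill modeling.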

[2] = Cell Viability - Jurkat (AID 426;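 active = dose-dependent loss of cell ATP signal giving a full or clear fitted curve, ranked by lower potency value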;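 note: potency is the fitted concentration of half-maximal effect; cells exposed to compound for 40 hours at 37 °C before ATP read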); settings: qHTS
Procedure, shortened: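 Cells of the human T-cell leukemia line Jurkat (E6-1) are seeded at 5000 per well, treated with compound across a concentration range for 40 hours at 37 °C, then lysed with CellTiter-Glo; luminescence reports ATP.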

[3] = Cell Viability - Hek293 (AID 427;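 active = compounds whose dose-response curve shows a full or clear partial loss of cell viability, called from curve shape rather than a numeric limit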;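 note: potency is the fitted concentration of half-maximal effect; cells exposed to compound for 40 hours at 37 °C before reading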); settings: qHTS
Procedure, shortened: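 Luminescent ATP read-out (CellTiter-Glo, 20 min RT) after 40 hr compound exposure at 37 °C in complete medium. Signal normalized to DMSO (basal) and 100 uM tamoxifen (100% inhibition); concentration-response fitted with the standard Hill equation to give AC50.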

[4] = Cell Viability - HepG2 (AID 433; calls by dose curve;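 note: potency is the fitted concentration of half-maximal effect; potency for ATP loss meaning cytotoxicity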); settings: qHTS
Procedure, shortened: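 HepG2 hepatocellular carcinoma cells (1500/well) were treated with compounds for 40 h at 37 °C in complete medium; intracellular ATP was read by CellTiter-Glo luminescence. Data were normalized to DMSO and 100 uM tamoxifen, and AC50 came from Hill fits.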

[5] = Cell Viability - MRC5 (AID 434; calls by dose curve;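 note: potency is the fitted concentration of half-maximal effect; potency reflects cytotoxicity seen as loss of intracellular ATP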); settings: MRC5 lung fibroblast viability, qHTS
Procedure, shortened: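 Decrease in intracellular ATP, quantified by luciferase light output, reflects compound toxicity toward MRC5 cells exposed for 40 hr in complete culture medium. Concentration-response curves, scaled between DMSO and 100 uM tamoxifen, gave AC50 values.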

[6] = Cell Viability - SK-N-SH (AID 435; calls by dose curve;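 note: potency is the fitted concentration of half-maximal effect; compound exposure lasted 40 h at 37 °C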); settings: SK-N-SH neuroblastoma cell viability qHTS
Procedure, shortened: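 SK-N-SH human neuroblastoma cells (1500/well) were exposed to compounds in complete medium for 40 h at 37 °C, and intracellular ATP was then measured by CellTiter-Glo luminescence. AC50 was taken from Hill fits, normalized to DMSO and 100 uM tamoxifen.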

[7] = biological target: Mitogen-activated protein kinase 10 (Mus musculus) (UniProt Q61831); assay: JNK3 AlphaScreen Assay (AID 530; active = well fitted curve in either direction with a large enough effect, not every such curve was filed as active;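 note: kinase came from lysate of stimulated human HepG2 cells; signal reports phosphorylation of biotinylated GST-cJun 1-79 at Ser73 with 10 µM ATP; % is set by controls: 0 for no effect and ±100 for the full control effect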); settings: JNK3 lysate, c-Jun phosphorylation; series mostly up to 57.1 µM
Procedure, shortened: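 Phosphorylation of biotinylated GST-cJun(1-79) at Ser73 is measured by AlphaScreen proximity luminescence. Enzyme is JNK3 in HepG2 lysates activated with interleukin-1beta and tumor necrosis factor alpha; ATP is 10 uM final.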

[8] = Cell Viability - N2a (AID 540); settings: N2a mouse neuroblastoma cell viability; at 92.2 µM (top of the series);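 note: plate controls were DMSO alone for no effect and tamoxifen control for full effect; nearly all actives have a fitted effect of over 45% in size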
Procedure, shortened: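 Cytotoxicity was scored as loss of cellular ATP in N2a cells, a mouse neuroblastoma line. Compounds are applied in a qHTS concentration series for 40 hr at 37 °C.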

[9] = Cell Viability - NIH 3T3 (AID 541); settings: NIH 3T3 cell viability, qHTS; at 92.2 µM (top of the series);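 note: plate controls were DMSO alone for no effect and tamoxifen positive control for full effect; nearly all actives have a fitted effect of over 25% in size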
Procedure, shortened: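 Cells seeded at 1000/well, rested 5 hr at 37 °C, then dosed and incubated 40 hr at 37 °C. CellTiter-Glo added, 20 min room temperature, luminescence read. AC50 by Hill fit.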

[10] = Cell Viability - HUV-EC-C (AID 542); settings: HUV-EC-C endothelial cell viability, qHTS; series mostly up to 92.2 µM; note: % is set by controls: 0 for no effect and ±100 for the full control effect; nearly all actives have a fitted effect of over 35% in size
Procedure, shortened: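 Cells were seeded at 1000 per well and incubated 5 hr at 37 °C before compound addition. After 40 hr at 37 °C, CellTiter-Glo reagent was added for 20 min and luminescence read. AC50 values came from Hill-equation modelling.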

[11] = Cell Viability - H-4-II-E (AID 543); settings: H-4-II-E rat hepatoma viability; series mostly up to 92.2 µM; note: % is set by controls: 0 for no effect and ±100 for the full control effect; nearly all actives have a fitted effect of over 35% in size
Procedure, shortened: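 Cells seeded at 1500 per well and rested 5 hr; compounds added; 40 hr incubation at 37 °C; CellTiter-Glo added, 20 min at room temperature; luminescence read. Hill-equation fits gave AC50.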

[12] = Cell Viability - SH-SY5Y (AID 544); settings: SH-SY5Y neuroblastoma cell viability; series mostly up to 92.2 µM; note: nearly all actives have a fitted effect of over 55% in size
Procedure, shortened: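 Cells were plated at 1500 per well and allowed 5 hr at 37 °C. Compounds were added across a concentration range and incubated 40 hr at 37 °C. CellTiter-Glo was added for 20 min at room temperature before luminescence reading.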

[13] = Cell Viability - Renal Proximal Tubule (AID 545); settings: renal proximal tubule cells viability; series mostly up to 91.7 µM; note: nearly all actives have a fitted effect of over 40% in size
Procedure, shortened: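 Primary rat renal proximal tubule cells (1000/well) were treated with compounds for 40 hr at 37 °C in complete medium. Intracellular ATP was measured by CellTiter-Glo luminescence, and AC50 values came from Hill-equation fits of concentration-response data.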

[14] = Cell Viability - Mesenchymal (AID 546); settings: mesenchymal cells viability, qHTS; series mostly up to 91.7 µM;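 note: cells exposed to compound for 40 hours before reading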
Procedure, shortened: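 In this qHTS cytotoxicity format, glomerulus-derived human mesenchymal kidney cells received compound for 40 hr, then luciferase-based ATP quantitation. Concentration-response data were fitted with the Hill equation.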

[15] = Cellular Toxicity (caspase-3) Jurkat (AID 655); settings: Jurkat caspase-3 activation, luminescence, DMSO = 0%, tamoxifen = 100%; series mostly up to 92.2 µM;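 note: cells exposed to compound for 16 h at 37 °C before reading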
Procedure, shortened: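 Jurkat cells (5000/well) in complete medium were treated with compounds for 16 hr at 37 °C, then Caspase-Glo 3/7 luminescence was read after 20 min at room temperature. Data normalized to DMSO (basal) and 100 uM tamoxifen (100%); AC50 from Hill fit.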

[16] = Cellular Toxicity (caspase-3) HUV-EC-C (AID 656); settings: HUV-EC-C cells, caspase-3 activation (apoptosis), vehicle = 0, 100 µM tamoxifen = 100%; series mostly up to 92.2 µM
Procedure, shortened: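 HUV-EC-C endothelial cells, 1000/well, were pre-incubated 5 hr at 37°C, then exposed to compounds for 16 hr at 37°C. Caspase-Glo 3/7 luminescence was read after 20 min at room temperature. AC50 came from Hill fits, normalized to DMSO and 100 uM tamoxifen.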

[17] = Cellular Toxicity (caspase-3) SHSY5Y (AID 657); settings: SH-SY5Y caspase-3 activation, DMSO zero, 10 µM staurosporine = 100%; series mostly up to 91.7 µM
Procedure, shortened: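 SH-SY5Y human neuroblastoma cells (1500/well) were treated with compounds for 16 h at 37 °C, then Caspase-Glo 3/7 luminescence was read after 1 h at room temperature. Data normalized to DMSO and 10 uM staurosporine; AC50 from Hill fits.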

[18] = Cellular Toxicity (caspase-3) BJ (AID 658); settings: BJ fibroblasts, luminescence, normalized: DMSO 0%, staurosporine 100%; series mostly up to 91.7 µM
Procedure, shortened: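 Plated BJ cells (1000/well) rested 5 hr, received compound for 16 hr at 37 °C, then Caspase-Glo 3/7 reagent for 1 hr at room temperature before luminescence reading.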

[19] = Cellular Toxicity (caspase-3) MRC-5 (AID 659); settings: MRC-5 cells, luminescence, normalized: DMSO 0%, 10 µM staurosporine 100%; series mostly up to 91.7 µM
Procedure, shortened: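 Apoptosis readout in MRC-5 cells: luciferase light generated after caspase 3/7 cleaves a peptide-aminoluciferin substrate, measured post 16 hr compound incubation at 37 °C.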

[20] = Cellular Toxicity (caspase-3) Mesangial (AID 660); settings: mesangial cells, normalized: DMSO 0%, 100 µM tamoxifen 100%; series mostly up to 91.7 µM;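 note: combined caspase 3 and 7 activity read by Caspase-Glo luminescence; cells exposed to compound for 16 h before the caspase read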
Procedure, shortened: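 Seed cells derived from normal human renal glomeruli, incubate 5 h, add compounds across concentrations and incubate 16 h at 37 °C. Caspase 3/7 activation is then quantified by luciferase light, with AC50 derived by Hill modeling.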

[21] = Cellular Toxicity (caspase-3) SK-N-SH (AID 661); settings: SK-N-SH caspase-3 activation, qHTS, DMSO as zero, staurosporine as full; series mostly up to 91.7 µM
Procedure, shortened: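 Cells were seeded and incubated 5 hr at 37 °C, dosed with compound over a concentration range for 16 hr, then given Caspase-Glo 3/7 reagent for 1 hr at room temperature before luminescence reading.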

[22] = Cellular Toxicity (caspase-3) H-4-II-E (AID 663); settings: H-4-II-E rat hepatoma, scaled: DMSO 0%, 100 µM tamoxifen 100%; series mostly up to 92.2 µM;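 note: cells exposed to compound for 16 hr before readout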
Procedure, shortened: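 Caspase 3/7 activation measured in H-4-II-E cells in complete culture medium after 16 hr treatment at 37 °C, using luciferase-coupled substrate readout; AC50 values come from Hill-equation fits of normalized concentration-response data.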

[23] = Cellular Toxicity (caspase-3) Hek293 (AID 664); settings: HEK293 caspase-3 activation, DMSO = 0%, 100 µM tamoxifen = 100%; series mostly up to 92.2 µM;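 note: cells exposed to compound for 16 h at 37 °C before readout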
Procedure, shortened: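 qHTS, HEK293 (human embryonic kidney), 16 h cpd exposure in complete medium. Caspase-3/7 activation = luminescence increase; normalized to DMSO/100 uM tamoxifen; Hill-fit AC50.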

[24] = Cellular Toxicity (caspase-3) N2a (AID 665); settings: N2a cells, luminescence, normalized: DMSO 0%, 10 µM staurosporine 100%; series mostly up to 92.2 µM;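 note: compound exposure lasted 16 h at 37 °C before readout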
Procedure, shortened: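 Caspase-3/7 activation, measured as increased luminescence from aminoluciferin release, is quantified in mouse N2a cells exposed to compounds for 16 h. Values are normalized to DMSO and 10 uM staurosporine, with AC50 derived by Hill modelling.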

COC(=O)c1ccccc1C(=O)OC
inactive: Potency [1] > 92 µM | Potency [2] > 92 µM | Potency [3] > 92 µM | Potency [4] > 92 µM | Potency [5] > 92 µM | Potency [6] > 92 µM | outcome [7] | activity change, negative = cytotoxicity [8] 4.28% | activity change, negative = cytotoxicity [9] 2.58% | outcome [10] | outcome [11] | outcome [12] | outcome [13] | outcome [14] | outcome [15] | outcome [16] | outcome [17] | outcome [18] | outcome [19] | outcome [20] | outcome [21] | outcome [22] | outcome [23] | outcome [24]
